Laboratory results reported in ChEMBL document CHEMBL2218924, “A broad activity screen in support of a chemogenomic map for kinase signalling research and drug discovery” (Biochem J, 2013).

Key:
[1] = target: T1, Ephrin type-A receptor 3 (Homo sapiens) (UniProt P29320); settings: at 10 µM
T1 sequence (whole entry): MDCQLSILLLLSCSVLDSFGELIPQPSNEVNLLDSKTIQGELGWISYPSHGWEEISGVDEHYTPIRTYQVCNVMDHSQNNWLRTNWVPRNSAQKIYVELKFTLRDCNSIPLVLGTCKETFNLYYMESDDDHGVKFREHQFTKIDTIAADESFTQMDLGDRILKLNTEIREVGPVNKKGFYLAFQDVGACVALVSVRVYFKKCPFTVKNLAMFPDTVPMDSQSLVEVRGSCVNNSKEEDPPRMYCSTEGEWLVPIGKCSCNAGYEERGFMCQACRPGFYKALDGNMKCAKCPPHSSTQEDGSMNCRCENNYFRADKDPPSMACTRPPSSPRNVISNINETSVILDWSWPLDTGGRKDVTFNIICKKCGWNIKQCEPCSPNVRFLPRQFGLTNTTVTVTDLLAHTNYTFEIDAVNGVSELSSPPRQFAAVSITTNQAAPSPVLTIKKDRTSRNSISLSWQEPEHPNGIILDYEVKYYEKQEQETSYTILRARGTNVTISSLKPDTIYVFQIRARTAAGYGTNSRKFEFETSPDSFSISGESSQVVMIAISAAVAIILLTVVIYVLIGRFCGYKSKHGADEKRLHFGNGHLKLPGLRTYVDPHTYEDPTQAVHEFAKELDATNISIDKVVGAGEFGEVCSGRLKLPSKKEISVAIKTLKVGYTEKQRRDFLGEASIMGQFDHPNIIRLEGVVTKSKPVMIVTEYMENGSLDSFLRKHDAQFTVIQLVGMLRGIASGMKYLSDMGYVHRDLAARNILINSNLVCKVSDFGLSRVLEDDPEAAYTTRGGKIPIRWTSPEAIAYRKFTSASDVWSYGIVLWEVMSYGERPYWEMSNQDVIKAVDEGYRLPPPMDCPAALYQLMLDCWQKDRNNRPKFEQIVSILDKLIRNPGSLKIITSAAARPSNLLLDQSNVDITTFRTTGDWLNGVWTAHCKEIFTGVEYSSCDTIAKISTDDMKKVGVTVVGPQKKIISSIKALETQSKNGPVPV

[2] = target: Ephrin type-A receptor 4 (Homo sapiens) (UniProt P54764); settings: at 1 µM
[3] = target: Ephrin type-A receptor 4 (Homo sapiens) (UniProt P54764); settings: at 10 µM
[4] = target: Ephrin type-A receptor 7 (Homo sapiens) (UniProt Q15375); settings: at 10 µM
[5] = target: T2, Ephrin type-A receptor 8 (Homo sapiens) (UniProt P29322); settings: at 1 µM
T2 sequence (whole entry): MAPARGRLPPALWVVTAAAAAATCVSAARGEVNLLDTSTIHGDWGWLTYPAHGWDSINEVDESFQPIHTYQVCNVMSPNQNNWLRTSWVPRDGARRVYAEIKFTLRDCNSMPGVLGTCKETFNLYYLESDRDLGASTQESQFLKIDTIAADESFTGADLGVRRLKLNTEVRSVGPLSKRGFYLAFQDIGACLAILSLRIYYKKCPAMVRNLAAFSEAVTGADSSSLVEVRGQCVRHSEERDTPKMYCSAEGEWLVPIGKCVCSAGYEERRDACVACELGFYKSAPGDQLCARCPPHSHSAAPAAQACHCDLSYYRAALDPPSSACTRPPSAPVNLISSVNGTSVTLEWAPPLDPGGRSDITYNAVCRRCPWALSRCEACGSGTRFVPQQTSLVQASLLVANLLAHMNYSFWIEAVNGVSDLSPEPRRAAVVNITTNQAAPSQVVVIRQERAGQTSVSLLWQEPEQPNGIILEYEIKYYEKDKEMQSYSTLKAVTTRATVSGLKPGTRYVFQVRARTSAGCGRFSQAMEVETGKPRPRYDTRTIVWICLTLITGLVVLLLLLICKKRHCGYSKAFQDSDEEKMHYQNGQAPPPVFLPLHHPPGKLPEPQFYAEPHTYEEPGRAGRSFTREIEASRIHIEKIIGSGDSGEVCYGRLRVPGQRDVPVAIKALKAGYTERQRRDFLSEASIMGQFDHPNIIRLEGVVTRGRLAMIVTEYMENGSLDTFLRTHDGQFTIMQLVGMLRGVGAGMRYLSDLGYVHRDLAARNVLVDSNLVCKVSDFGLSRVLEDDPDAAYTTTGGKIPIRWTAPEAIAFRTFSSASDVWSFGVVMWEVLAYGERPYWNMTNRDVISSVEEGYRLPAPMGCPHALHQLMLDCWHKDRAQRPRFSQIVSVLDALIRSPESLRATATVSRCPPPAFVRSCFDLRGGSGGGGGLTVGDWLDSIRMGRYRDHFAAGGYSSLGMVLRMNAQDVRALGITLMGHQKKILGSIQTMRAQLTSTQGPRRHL

[6] = target: T2, Ephrin type-A receptor 8 (Homo sapiens); settings: at 10 µM
[7] = target: T3, Ephrin type-B receptor 1 (Homo sapiens) (UniProt P54762); settings: at 1 µM
T3 sequence (whole entry): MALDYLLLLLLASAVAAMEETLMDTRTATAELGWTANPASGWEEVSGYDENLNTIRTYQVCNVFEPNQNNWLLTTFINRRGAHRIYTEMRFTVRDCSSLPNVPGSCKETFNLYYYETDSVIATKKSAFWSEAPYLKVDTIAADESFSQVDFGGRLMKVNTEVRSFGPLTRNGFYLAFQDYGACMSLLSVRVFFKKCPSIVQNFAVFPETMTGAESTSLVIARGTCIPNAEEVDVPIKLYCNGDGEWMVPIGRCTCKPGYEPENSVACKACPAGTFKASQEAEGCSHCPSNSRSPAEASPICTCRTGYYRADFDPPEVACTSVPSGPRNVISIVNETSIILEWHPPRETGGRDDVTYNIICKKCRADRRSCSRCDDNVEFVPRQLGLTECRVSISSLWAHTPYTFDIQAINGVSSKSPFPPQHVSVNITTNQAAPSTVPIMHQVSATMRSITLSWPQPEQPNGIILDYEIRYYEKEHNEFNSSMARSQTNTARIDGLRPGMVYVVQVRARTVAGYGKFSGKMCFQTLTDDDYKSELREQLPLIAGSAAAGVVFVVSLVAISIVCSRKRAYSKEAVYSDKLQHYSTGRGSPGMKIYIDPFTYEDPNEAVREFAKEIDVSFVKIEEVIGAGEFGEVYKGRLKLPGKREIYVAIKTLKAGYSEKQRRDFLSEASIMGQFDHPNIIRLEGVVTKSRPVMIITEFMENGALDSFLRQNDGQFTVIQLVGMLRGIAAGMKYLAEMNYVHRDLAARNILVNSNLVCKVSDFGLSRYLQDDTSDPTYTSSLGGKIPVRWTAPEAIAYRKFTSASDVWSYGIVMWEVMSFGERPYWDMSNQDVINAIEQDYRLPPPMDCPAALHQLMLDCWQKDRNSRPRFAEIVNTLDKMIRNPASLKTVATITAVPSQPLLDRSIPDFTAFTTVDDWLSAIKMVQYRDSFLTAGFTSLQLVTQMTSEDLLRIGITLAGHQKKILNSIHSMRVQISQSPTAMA

[8] = target: T3, Ephrin type-B receptor 1 (Homo sapiens); settings: at 10 µM
[9] = target: T4, Ephrin type-B receptor 2 (Homo sapiens) (UniProt P29323); settings: at 1 µM
T4 sequence (whole entry): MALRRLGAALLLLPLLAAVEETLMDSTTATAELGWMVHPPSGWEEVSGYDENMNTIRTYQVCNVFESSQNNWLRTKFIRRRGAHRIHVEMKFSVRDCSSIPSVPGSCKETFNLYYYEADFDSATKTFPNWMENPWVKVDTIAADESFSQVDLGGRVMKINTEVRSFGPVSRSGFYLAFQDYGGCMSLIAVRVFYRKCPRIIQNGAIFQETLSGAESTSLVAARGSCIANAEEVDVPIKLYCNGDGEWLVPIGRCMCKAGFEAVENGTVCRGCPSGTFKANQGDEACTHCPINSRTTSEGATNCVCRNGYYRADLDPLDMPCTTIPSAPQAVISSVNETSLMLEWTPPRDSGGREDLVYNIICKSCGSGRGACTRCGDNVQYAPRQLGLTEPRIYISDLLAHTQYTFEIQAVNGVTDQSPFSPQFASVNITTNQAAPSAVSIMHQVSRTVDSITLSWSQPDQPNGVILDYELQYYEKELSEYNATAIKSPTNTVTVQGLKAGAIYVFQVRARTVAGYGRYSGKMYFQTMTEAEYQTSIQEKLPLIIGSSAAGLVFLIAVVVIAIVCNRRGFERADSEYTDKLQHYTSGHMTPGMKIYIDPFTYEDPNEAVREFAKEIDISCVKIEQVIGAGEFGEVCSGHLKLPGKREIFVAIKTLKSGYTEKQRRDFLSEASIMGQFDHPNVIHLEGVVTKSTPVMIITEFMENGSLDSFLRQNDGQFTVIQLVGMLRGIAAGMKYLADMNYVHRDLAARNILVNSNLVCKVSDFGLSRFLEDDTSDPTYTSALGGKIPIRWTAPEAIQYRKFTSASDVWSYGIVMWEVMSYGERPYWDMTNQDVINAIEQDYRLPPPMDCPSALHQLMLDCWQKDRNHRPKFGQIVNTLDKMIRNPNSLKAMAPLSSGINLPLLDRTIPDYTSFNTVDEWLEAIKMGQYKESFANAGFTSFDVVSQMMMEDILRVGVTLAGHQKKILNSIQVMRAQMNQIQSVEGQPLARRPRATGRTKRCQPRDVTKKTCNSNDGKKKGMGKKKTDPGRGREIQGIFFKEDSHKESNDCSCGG

[10] = target: T5, Ephrin type-B receptor 3 (Homo sapiens) (UniProt P54753); settings: at 1 µM
T5 sequence (whole entry): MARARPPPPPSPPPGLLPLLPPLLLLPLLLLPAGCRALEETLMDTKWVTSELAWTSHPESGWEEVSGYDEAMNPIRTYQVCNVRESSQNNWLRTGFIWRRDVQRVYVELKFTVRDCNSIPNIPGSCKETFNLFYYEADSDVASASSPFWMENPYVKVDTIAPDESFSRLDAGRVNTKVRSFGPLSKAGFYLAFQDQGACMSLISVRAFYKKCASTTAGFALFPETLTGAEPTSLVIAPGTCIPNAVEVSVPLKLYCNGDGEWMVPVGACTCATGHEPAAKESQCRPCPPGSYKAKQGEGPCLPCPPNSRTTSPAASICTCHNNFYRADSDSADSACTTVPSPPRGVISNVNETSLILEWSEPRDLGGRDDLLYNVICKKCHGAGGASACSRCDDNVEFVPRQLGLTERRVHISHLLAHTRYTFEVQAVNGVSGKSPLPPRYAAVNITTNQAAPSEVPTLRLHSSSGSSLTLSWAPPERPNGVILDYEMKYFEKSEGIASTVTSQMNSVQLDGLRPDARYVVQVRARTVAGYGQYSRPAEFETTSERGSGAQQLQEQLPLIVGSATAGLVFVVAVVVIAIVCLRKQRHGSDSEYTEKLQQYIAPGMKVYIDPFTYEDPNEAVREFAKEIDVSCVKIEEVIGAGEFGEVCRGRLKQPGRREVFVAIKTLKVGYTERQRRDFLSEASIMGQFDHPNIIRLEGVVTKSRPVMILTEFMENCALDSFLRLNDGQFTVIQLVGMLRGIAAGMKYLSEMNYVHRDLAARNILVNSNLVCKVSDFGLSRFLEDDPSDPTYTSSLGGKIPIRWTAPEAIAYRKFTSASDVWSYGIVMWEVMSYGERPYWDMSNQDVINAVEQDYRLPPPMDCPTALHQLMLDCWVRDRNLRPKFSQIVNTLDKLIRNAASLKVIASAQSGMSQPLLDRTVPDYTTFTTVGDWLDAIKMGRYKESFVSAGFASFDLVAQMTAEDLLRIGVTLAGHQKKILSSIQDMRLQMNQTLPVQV

[11] = target: T5, Ephrin type-B receptor 3 (Homo sapiens); settings: at 10 µM
[12] = target: Receptor tyrosine-protein kinase erbB-4 (Homo sapiens) (UniProt Q15303); settings: at 1 µM
[13] = target: Receptor tyrosine-protein kinase erbB-4 (Homo sapiens) (UniProt Q15303); settings: at 10 µM

Receptor tyrosine-protein kinase erbB-4 (Homo sapiens), sequence (Q15303 whole entry): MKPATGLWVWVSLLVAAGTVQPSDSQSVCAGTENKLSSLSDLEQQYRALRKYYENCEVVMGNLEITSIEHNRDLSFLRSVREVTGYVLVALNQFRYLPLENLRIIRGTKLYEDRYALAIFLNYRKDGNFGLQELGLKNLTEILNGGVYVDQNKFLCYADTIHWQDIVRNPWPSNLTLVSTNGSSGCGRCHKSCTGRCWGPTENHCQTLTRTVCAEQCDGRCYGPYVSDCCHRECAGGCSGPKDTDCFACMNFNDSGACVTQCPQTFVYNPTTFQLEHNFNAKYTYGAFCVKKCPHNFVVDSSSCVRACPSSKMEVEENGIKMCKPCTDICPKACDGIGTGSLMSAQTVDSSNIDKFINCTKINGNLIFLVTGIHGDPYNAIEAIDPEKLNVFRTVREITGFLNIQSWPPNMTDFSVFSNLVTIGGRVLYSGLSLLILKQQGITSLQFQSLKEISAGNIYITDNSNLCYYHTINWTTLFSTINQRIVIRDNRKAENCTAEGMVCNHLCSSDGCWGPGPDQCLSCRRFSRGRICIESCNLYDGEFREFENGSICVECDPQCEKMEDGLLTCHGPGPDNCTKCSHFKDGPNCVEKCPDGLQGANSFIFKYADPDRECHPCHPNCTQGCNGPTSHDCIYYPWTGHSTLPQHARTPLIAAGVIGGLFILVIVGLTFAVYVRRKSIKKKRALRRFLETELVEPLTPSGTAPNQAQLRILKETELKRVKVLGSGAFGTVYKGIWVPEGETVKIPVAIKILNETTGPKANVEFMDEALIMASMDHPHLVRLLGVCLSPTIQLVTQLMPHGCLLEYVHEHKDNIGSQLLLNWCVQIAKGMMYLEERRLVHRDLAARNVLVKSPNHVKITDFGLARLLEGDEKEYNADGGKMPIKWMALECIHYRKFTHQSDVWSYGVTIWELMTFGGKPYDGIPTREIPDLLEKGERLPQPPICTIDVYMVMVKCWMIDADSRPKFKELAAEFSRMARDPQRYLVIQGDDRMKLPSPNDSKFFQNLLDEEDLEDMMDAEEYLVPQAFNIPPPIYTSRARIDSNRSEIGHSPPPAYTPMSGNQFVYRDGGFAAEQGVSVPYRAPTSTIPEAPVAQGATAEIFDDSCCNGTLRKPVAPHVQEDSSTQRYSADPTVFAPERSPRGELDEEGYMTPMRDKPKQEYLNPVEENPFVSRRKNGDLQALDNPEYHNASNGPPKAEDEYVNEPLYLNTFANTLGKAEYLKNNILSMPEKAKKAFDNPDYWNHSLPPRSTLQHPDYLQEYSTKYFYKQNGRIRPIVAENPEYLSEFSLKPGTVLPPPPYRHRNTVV
Ephrin type-A receptor 4 (Homo sapiens), sequence (P54764 whole entry): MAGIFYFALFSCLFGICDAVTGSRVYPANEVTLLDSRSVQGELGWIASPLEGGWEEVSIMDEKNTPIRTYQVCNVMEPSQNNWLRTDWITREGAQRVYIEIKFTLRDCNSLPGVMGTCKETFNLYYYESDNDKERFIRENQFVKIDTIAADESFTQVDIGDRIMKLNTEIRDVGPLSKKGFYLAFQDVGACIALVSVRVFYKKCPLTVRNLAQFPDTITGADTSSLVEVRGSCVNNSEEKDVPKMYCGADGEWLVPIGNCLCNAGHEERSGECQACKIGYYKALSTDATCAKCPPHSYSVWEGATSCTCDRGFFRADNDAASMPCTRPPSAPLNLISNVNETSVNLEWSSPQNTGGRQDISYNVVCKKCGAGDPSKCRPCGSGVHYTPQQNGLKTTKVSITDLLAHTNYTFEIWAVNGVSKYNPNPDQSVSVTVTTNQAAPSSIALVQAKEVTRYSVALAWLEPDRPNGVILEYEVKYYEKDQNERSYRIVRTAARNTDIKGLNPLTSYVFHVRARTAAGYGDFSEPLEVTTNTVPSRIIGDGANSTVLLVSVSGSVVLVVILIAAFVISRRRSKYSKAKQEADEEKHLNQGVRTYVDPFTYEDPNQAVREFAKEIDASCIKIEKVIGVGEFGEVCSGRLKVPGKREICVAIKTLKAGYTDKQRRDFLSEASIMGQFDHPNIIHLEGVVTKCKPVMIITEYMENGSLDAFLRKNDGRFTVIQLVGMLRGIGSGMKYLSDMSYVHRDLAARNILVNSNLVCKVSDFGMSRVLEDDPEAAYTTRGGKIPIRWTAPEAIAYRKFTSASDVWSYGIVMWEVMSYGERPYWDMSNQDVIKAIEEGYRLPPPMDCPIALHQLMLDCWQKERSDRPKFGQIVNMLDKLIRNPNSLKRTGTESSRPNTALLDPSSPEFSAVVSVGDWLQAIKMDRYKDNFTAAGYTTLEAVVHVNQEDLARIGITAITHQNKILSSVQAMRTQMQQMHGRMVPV
Ephrin type-A receptor 7 (Homo sapiens), sequence (Q15375 28-998 limits assumed): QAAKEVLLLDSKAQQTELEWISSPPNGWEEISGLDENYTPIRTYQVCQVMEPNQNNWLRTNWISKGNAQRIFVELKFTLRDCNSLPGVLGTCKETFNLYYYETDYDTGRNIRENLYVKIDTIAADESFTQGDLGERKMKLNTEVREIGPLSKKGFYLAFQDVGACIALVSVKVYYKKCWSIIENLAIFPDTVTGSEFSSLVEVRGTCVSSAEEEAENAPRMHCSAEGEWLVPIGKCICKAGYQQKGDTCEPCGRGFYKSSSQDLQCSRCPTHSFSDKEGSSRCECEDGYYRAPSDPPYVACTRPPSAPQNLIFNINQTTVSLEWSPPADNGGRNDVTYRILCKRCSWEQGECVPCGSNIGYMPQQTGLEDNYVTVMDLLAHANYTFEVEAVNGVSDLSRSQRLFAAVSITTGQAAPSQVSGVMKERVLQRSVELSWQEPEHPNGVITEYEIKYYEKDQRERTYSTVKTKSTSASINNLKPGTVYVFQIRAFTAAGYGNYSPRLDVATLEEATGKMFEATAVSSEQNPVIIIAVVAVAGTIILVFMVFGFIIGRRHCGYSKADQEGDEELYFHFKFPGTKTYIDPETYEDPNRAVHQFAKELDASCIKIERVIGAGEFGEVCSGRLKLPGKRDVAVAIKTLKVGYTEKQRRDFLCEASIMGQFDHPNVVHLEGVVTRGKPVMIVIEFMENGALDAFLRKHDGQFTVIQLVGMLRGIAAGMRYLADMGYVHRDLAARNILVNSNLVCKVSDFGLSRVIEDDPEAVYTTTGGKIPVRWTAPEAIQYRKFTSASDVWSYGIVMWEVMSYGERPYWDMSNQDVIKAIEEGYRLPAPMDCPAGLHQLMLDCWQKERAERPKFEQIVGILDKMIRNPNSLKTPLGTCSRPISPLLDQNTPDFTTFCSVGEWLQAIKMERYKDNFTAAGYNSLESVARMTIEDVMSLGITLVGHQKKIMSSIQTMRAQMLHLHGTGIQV

`COc1ccc2c(c1)c(C1=C(c3c[nH]c4ccccc34)C(=O)NC1=O)cn2CCCN(C)C` gave a residual activity [1] of 60%, a residual activity [2] of 115% and a residual activity [3] of 73%. The residual activity [4] was 44%, the residual activity [5] was 100% and the residual activity [6] was 96%. For the same molecule, the residual activity [7] was 80%, the residual activity [8] was 53% and the residual activity [9] was 109%. The residual activity [10] was 111% (inactive), the residual activity [11] was 124% and the residual activity [12] was 75%. The residual activity [13] was 53%.
